The values that follow come from PubChem BioAssay (NCATS).

Several values for one entry are separate records, joined by “and”; a condition that tells them apart may be missing. Equal entries are not always repeated. Inconclusive results are not listed. Unmarked numbers belong to inactive results. The call rests on the fitted dose curve; in most records, active means well fitted inhibition curve with a large enough effect in the signal ratio, with a control signal flat (not every such curve was filed as active); inconclusive means small, poorly fitted or top-dose-only effect, or effect the other way, or a change in a side signal; inactive means flat fitted curve, though single readings scatter; the % refers to the signal ratio.
On the % scale 0 is the no-effect control and ±100 the full control effect.

Sequence of Thyroid hormone receptor beta (Homo sapiens) (P10828 whole entry, looked up): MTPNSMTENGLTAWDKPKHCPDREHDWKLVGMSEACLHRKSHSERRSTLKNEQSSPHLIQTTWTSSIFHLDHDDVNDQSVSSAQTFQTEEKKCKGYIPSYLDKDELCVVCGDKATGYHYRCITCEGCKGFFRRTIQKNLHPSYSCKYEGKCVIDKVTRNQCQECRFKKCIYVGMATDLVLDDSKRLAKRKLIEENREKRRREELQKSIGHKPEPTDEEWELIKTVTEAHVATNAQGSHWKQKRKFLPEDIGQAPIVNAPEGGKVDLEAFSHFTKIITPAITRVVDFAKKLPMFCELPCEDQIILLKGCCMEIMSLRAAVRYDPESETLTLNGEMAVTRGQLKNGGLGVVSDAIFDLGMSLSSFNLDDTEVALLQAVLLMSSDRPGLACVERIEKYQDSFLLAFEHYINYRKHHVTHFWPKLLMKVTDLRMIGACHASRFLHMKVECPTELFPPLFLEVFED

For the assay, the target named is Thyroid hormone receptor beta (Homo sapiens) (UniProt P10828). The assay is described as follows: qHTS assay for small molecule antagonists of thyroid hormone receptor beta signaling (AID 588547).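 Further: cells stimulated with 0.4 nM T3 agonist during compound exposure; series mostly up to about 77 µM.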 The settings on record: TR-UAS-bla HEK293, beta-lactamase ratio, antagonist mode, 18 h. An excerpt:
NIH Chemical Genomics Center [NCGC] U.S. Environmental Protection Agency [EPA] National Institutes of Environmental Health Sciences [NIEHS] National Toxicology Program [NTP] NCGC Assay Overview Thyroid hormone receptor (TR) belongs to nuclear hormone receptor superfamily. There are two subtypes for TR: TR-alpha and TR-beta. TR-beta plays a major role in regulating plasma cholesterol levels and it mediates the biological activities of thyroid hormone. Screening environmental chemicals on TR-beta signaling will provide important information for the mechanism of compound action.
NCGC Assay Protocol Summary Using a beta-lactamase reporter-gene under control of the TR response element, a cell-based assay [GeneBLAzer TR-UAS-bla-GripTite assay developed by Invitrogen] was used to measure TR-beta signaling in antagonist mode. TR-UAS-bla-GripTite HEK 293 cells were used with assay medium containing 2% charcoal/dextran FBS, 0.1 mM NEAA and 1 mM sodium pyruvate. The assay was performed in clear bottom black Greiner 1536-well plates. Library compounds were measured for their ability to inhibit the reporter gene activity. Compounds were screened in a titration series in 1536-well format. The fluorescence intensity (405 nm excitation, 460/530 nm emission) was measured using an EnVision plate reader. […] Concentration-response titration points for each compound were fitted to the Hill equation yielding concentrations of half-maximal inhibition (IC50) and maximal response (efficacy) values. qHTS protocol for TR-beta beta-lactamase assay in antagonist mode [Step] [Parameter] [Value] [Description] 1. Reagent; 5 uL; 2500 cells/well 2. Incubation; 37 C for 4 hrs 3. Compounds; 23 nL; 0.59 nM to 92 uM 4. Controls (DMSO); 23 nL 5. Agonist (Stimulator); 1uL; T3 at 0.4nM (final) concentrations 6. Incubation; 37 C for 18 hrs 7. Detection reagent; 1 uL of CCF4-dye 8. Incubation; RT for 2 hrs 9. Detection; Fluorescence; Envision plate reader
Regarding `C=CC1CO1` (stereo not given), the activity change % (negative = inhibition) was 4.27%.
Turning to `CCCCCCCCOc1ccc(C(=O)O)cc1`, the activity change % (negative = inhibition) was 10%.
Then `CC(CCC(=O)O)(c1ccc(O)cc1)c1ccc(O)cc1`, with -0.624%; and `Cc1ccc2ccc3cccc4ccc1c2c34`, with 1.52%; and `O=[N+]([O-])c1cc(Cl)c(Cl)c(Cl)c1Cl`, with 1.99%.
Regarding `COc1ccc([N+](=O)[O-])cc1N`, the activity change % (negative = inhibition) was -27.9%.
As for `NC(=O)c1ccc([N+](=O)[O-])cc1`, the activity change % (negative = inhibition) is -17.4%.
As to `CCc1ccc(C(c2ccc(CC)cc2)C(Cl)Cl)cc1`, the activity change % (negative = inhibition) is 13.5%.
Regarding `CC(C)S`, the activity change % (negative = inhibition) was 11.8%.
`COc1cc(-c2ccc(N=C=O)c(OC)c2)ccc1N=C=O`: the activity change % (negative = inhibition) is -7.61%.
For the compound `Brc1cc(Oc2cc(Br)c(Br)c(Br)c2Br)c(Br)c(Br)c1Br`, the activity change % (negative = inhibition) was 1.8% and 9.48%.
On to `CC(=O)OC(C(=O)c1ccccc1)c1ccccc1` (stereo not given), for which the activity change % (negative = inhibition) was 4.95%.
As for `Nc1ccccc1O`, the activity change % (negative = inhibition) is -12.3%.
Then `COc1ccc(C(=O)Nc2ccccc2)cc1[N+](=O)[O-]`, with 2.48%; and `CCNC(=S)NCC`, with -1.42%.
Regarding `CN(C)c1ccc(Cc2ccc(N(C)C)cc2)cc1`, the activity change % (negative = inhibition) is 1.5%.
With `C=CC(=O)OCCCCCCOC(=O)C=C` the figure was -7.08%; with `Cc1cc2nc(N)sc2cc1C`, -0.19%.
Turning to `O=C(O)c1cc(N=Nc2ccc([N+](=O)[O-])cc2)ccc1O`, the activity change % (negative = inhibition) was 12.8%.
Then `CCCCCCN`, with -5.98%; and `Cc1ccc(S(N)(=O)=O)cc1`, with 17.3% and -1.91%; and `CC(/C=C/C=C(C)/C=C/C(=O)O)=C\C=C\C=C(C)\C=C\C=C(C)\C=C\C(=O)O`, with -2.15%.
For `CCCCC(CC)COC(=O)COc1ccc(Cl)cc1Cl` (stereo not given), the activity change % (negative = inhibition) was -2.67% and 4.45%.
`Cc1ccccc1OCC1CO1` (stereo not given): the activity change % (negative = inhibition) was -11%.
For `CCOC(=O)C1OC1c1ccccc1` (stereo not given), the activity change % (negative = inhibition) is 6.36%.
`Oc1c(Cl)cc(Cl)c(Cl)c1Cl`: the activity change % (negative = inhibition) was -15.9% and 13.1%.
As to `Nc1ccc(-c2ccc(N)c(O)c2)cc1O`, the activity change % (negative = inhibition) is -12.5%.
For the compound `c1ccc(SCCSc2ccccc2)cc1`, the activity change % (negative = inhibition) was 8.32%.
Regarding `O=C(O)/C=C/c1ccc(/C=C/C(=O)O)cc1`, the activity change % (negative = inhibition) is 2.91%.
As to `S=C(NC1CCCCC1)NC1CCCCC1`, the activity change % (negative = inhibition) was 30%.
On to `O=C(OCC1CO1)C1CCCCC1C(=O)OCC1CO1` (stereo not given), for which the activity change % (negative = inhibition) was -2.36%.
Consider `Cc1ccc(N)cc1[N+](=O)[O-]`, for which the activity change % (negative = inhibition) was -24.5%.
In the case of `Cc1c(N)cccc1Cl`, the activity change % (negative = inhibition) is 0.909%.
In the case of `O=C(O)c1ccc([N+](=O)[O-])cc1`, the activity change % (negative = inhibition) is -4.73%.
Regarding `Nc1ccc(N=Nc2ccccc2)c(N)c1`, the activity change % (negative = inhibition) was 1.36%.
`CC(=O)c1ccc(Cl)c(Cl)c1Cl`: the activity change % (negative = inhibition) was -12.3%.
For the compound `O=[N+]([O-])c1cc(N(CCO)CCO)ccc1NCCO`, the activity change % (negative = inhibition) was 14.2% and 12%.
For `CC(C)COC(=O)COc1cc(Cl)c(Cl)cc1Cl`, the activity change % (negative = inhibition) is 14.2%.
`O=[N+]([O-])c1ccc(F)cc1F`: the activity change % (negative = inhibition) was 0.277%.
Turning to `O=C(Cl)c1ccc([N+](=O)[O-])cc1`, the activity change % (negative = inhibition) is 12%.
